The results in this text go back to PubChem BioAssay AID463173 (ICCB-Longwood Screening Facility, Harvard Medical School, 2010).

About 4,300 (8.3%) of roughly 52,000 compounds were called active. For the sample, actives were picked, then their nearest neighbours and some compounds at random. Values without a mark were called inactive. Cut-off read from the data, not from the text of the source: active = survival mostly below about 52% (no sharp cut-off); inactive = mostly above about 56%.

The assay has as its system DeltatarO mutant. Nature of the assay: growth inhibition of S. aureus wild type versus tarO mutant, primary screen, teichoic acid synthesis inhibitors, RN4220, OD600 (AID 463173). Particulars: OD600, 18 h, stronger effect = lower value, screened at 18.75 µg/mL (by protocol).
`COc1ccccc1-c1nc(SCC(=O)NCc2ccc(C)cc2)c2c(=O)n(C)c(=O)n(C)c2n1`: the survival is 69%.

As to `CC(C)CCNC(=O)c1ccc(Cn2c(=O)c3cccn3c3cccnc32)cc1`, the survival was 64%. To `Cc1ccc2oc(-c3ccc(Cl)c(NC(=O)Cc4ccccc4)c3)nc2c1` belongs 95%.

Turning to `CCOc1cc(C(=O)N(Cc2nc(-c3ccc(C)cc3)no2)C(C)C)cc(OCC)c1OCC`, the survival was 50% (active).

Take `COc1cc(NC(=O)c2nn(C)c3c2CS(=O)(=O)c2ccccc2-3)cc(OC)c1`: the survival is 68%.

As for `Cc1cc(=O)n(Cc2ccccc2)c2c1c(C)nn2C`, the survival is 20% (active). For `Cc1ccccc1Cn1c2ccccc2c2cnn(CC(=O)NCCc3ccccc3)c(=O)c21`, the survival is 96%.

`COc1ccc(C(Nc2ccccn2)c2ccc3ccc(C)nc3c2O)cc1C` (stereo unspecified): the survival is 40% (active). For the molecule `Cc1cc(C)c(NC(=O)c2oc3c(c2C)-c2[nH]ncc2CC3)c(C)c1`, the survival was 67%. Turning to `O=C(Cn1nnc2sc(-c3ccccc3)cc2c1=O)Nc1cccc(C(F)(F)F)c1`, the survival is 40%. In the case of `CCNc1cc(N2CCN(C3CCCCC3)CC2)c2noc3c2c1C(=O)c1ccccc1-3`, the survival is 73%.

Consider `Cc1cc(N2CCCCC2)nc2ccc(NC(=O)/C=C/c3ccc(OC(C)C)cc3)cc12`, for which the survival was 50%. In the case of `Cc1c(-c2nsc(NC(=O)c3ccc(Cl)cc3)n2)nnn1-c1ccc(C(C)C)cc1`, the survival was 66%.

Consider `Cc1ccc(-c2cnc(NCc3ccc(C(F)(F)F)cc3)n2C)cc1`, for which the survival was -5% (active). With `Cc1ccc(NC(=O)c2sc3nc(-c4cc5ccccc5oc4=O)[nH]c(=O)c3c2C)c(C)c1` the figure was 39% (active). As to `CCC(=O)N1CCc2cc(Br)cc(S(=O)(=O)NCCc3ccc(C)cc3)c21`, the survival is 85%. With `Cc1ccc(S(=O)(=O)N(CC(=O)Nc2cccnc2)c2cc(Cl)ccc2C)cc1` the figure was 78%. To `CCCCOC(=O)c1ccc(NC(=O)c2cc(=O)c3ccccc3o2)cc1` belongs 57%; to `Cc1cccc(C2C=C(c3ccc(C)c(C)c3)Nc3nnnn32)c1` (stereo unspecified), 6% (active); to `CC(=O)Nc1ccccc1-c1nc2ccccc2n(CC(=O)c2ccc(C)c(C)c2)c1=O`, 104%.

Consider `O=C(Cn1c2ncccc2c(=O)n1-c1ccccc1)NCc1ccccc1Cl`, for which the survival is 68%.

Turning to `CCN(CC)C(=O)Cn1cc(C(=O)C(C)C)c2ccccc21`, the survival is 87%. As to `CCOc1ccc(NS(=O)(=O)c2ccc3[nH]cc(C(=O)NCCOC)c(=O)c3c2)cc1`, the survival is 72%. With `COC(=O)CSc1nnc2n(-c3ccccc3)c(=O)c3c4c(sc3n12)COC(C(C)C)C4` (stereo unspecified) the figure was 123%; with `CC(C)(C)NS(=O)(=O)c1ccc2nc(NC(=O)c3cccnc3)sc2c1`, 86%. To `Cc1ccc(CNC(=O)c2nc(SCc3ccc(C)cc3)ncc2Cl)cc1` belongs 99%.

For `CC1=C(C(=O)NCc2ccc(Cl)cc2)C2(CCC(C)CC2)OC1=O` (stereo unspecified), the survival is 86%.

`CCCCn1c(CNC(=O)C23CC4CC(CC(C4)C2)C3)nnc1SCC(=O)Nc1ccc(F)cc1`: the survival is 54% (active).

`O=C(NCCc1ccccc1)C1COc2ccccc2C1` (stereo unspecified): the survival is 37% (active). In the case of `Cc1cc(Nc2ccc(C)c(Cl)c2)n2nc(-c3ccccc3)nc2n1`, the survival is 57%. On to `O=C(COc1ccccc1)Nc1ccc(S(=O)(=O)N(Cc2ccccc2)c2ccccc2)cc1`, for which the survival was 61%. Turning to `COc1cc(C(=O)N(Cc2cccnc2)c2nc3cc(C)c(C)cc3s2)cc(OC)c1OC`, the survival is 49%.

As to `COc1ccc(-c2cc(C(F)(F)F)nc(SCC(=O)N3CCCCC3)n2)cc1`, the survival was 74%. With `CCOc1ccc(NC(=O)CN(c2ccc(Cl)cc2C)S(=O)(=O)c2ccccc2)cc1` the figure was 45% (active). To `CCOc1ccc(-c2nc3ccccc3c(=O)o2)cc1` belongs 68%. To `Clc1ccc(CNc2nc3ccccc3c3nc(-c4cccnc4)nn23)cc1` belongs 80%.

Take `N#Cc1c(-n2ncnc2-c2cccc(Cl)c2)sc2c1CCCCC2`: the survival is 61%. With `Cc1ccc(N2C(=O)CSC23C(=O)N(CC(=O)NC2CCCCC2)c2ccccc23)cc1` (stereo unspecified) the figure was 79%. On to `COc1ccc(CC(=O)Nc2ccc(-c3nc4ccccc4s3)cc2Cl)cc1`, for which the survival was 69%. On to `COc1cccc(C(C(=O)NCC2CCCO2)N(CC2CCCO2)C(=O)CC2C(=O)c3ccccc3S2(=O)=O)c1` (stereo unspecified), for which the survival is 90%. As for `CCOc1ccc(-c2cc(NC(=O)c3ccccc3)c(C(=O)OC)s2)cc1`, the survival was 94%.

Turning to `Cc1ccc(S(=O)(=O)c2cc3cc(C(=O)Nc4ccc(C)cc4C)ccc3oc2=O)cc1`, the survival is 89%.

As to `Cc1ccccc1CN1C(=O)c2ccccc2S(=O)c2ccc(C(=O)NCc3ccco3)cc21` (stereo unspecified), the survival is 71%. To `c1ccc(-c2nc(-c3cccnc3)no2)cc1` belongs 98%. `COc1ccc(NC(=O)NC2COc3ccccc3C2)cc1Cl` (stereo unspecified): the survival is 57%. As for `CC(=O)NCCNC(=O)CCCc1nnc2n(C)c(=O)c3sccc3n12`, the survival is 93%. For the molecule `CCCCN(CC)CCNC(=O)c1nn(C)c2c1CS(=O)(=O)c1ccccc1-2`, the survival was 56%. With `COc1cccc(-c2nc3c(C#N)c[nH]n3c2NC2CCCCC2)c1` the figure was 72%; with `CCc1ccc(Nc2nn(-c3ccc(OC(F)(F)F)cc3)nc2C(C)=O)cc1`, 92%; with `O=C(Nc1ccc(C(F)(F)F)cc1)c1cc(S(=O)(=O)NC2CCCCCC2)ccc1F`, 25% (active). In the case of `Cc1ccc(NC2=C(c3ccc(C(F)(F)F)cc3)C(=O)c3ccccc32)cc1F`, the survival was 28% (active). To `Cc1ccc(-c2cn3ccc(C)cc3n2)cc1` belongs 22% (active); to `O=C(NCCN1CCCCC1)Nc1c[nH]c2c(Cl)cccc2c1=O`, 102%; to `COc1ccc(Br)c(C(=O)Nc2cc3c(cc2N2CCOCC2)n(C)c(=O)n3C)c1`, 82%.

Take `Cc1cc(C)c(Cn2c3ccccc3c3cnn(CC(=O)N4CCCCC4)c(=O)c32)c(C)c1`: the survival is 126%. In the case of `Cn1nnc2c(N3CCN(c4ccccc4)CC3)ncnc21`, the survival is 74%. On to `Cc1cccc(Cc2c(C)nc3nc(SCc4ccccc4Cl)nn3c2C)c1`, for which the survival is -9% (active). For `CCOC(=O)c1c(-c2ccccc2)oc2ccc(N(C(C)=O)S(=O)(=O)c3ccc(C)cc3)cc12`, the survival is 62%. To `CCOC(=O)C1=CN(O)/C(=C\N=O)C=C1` belongs 78%; to `CCOc1ccccc1C(=O)N1CC(=O)Nc2ccc(Cl)cc2C1c1ccccc1` (stereo unspecified), 73%; to `COc1ccc(-c2ccc(CNCCCSc3nnnn3C)o2)cc1Cl`, 79%. Consider `COc1ccc(-c2cc(C(=O)NCCc3ccc(OC)c(OC)c3)c3ccccc3n2)cc1`, for which the survival is 48% (active).

Regarding `Cc1cccc(OC(=O)c2cc(-c3ccc(Cl)cc3)on2)c1C`, the survival is 106%. On to `CCC(C)Sc1oc(-c2ccco2)nc1S(=O)(=O)c1ccc(Cl)cc1` (stereo unspecified), for which the survival was 49% (active). `COc1ccc2oc(=O)cc(CN3CCN(c4ccccc4OC)CC3)c2c1`: the survival is 77%. To `N#C/C(=C/c1ccc(-c2ccc(Cl)c(C(=O)O)c2)o1)C(=O)NC1CCCC1` belongs 96%; to `COC(=O)c1ccc(NC(=O)C(=O)NCCc2sc3nc(-c4ccc(OC)cc4)nn3c2C)cc1`, 83%; to `O=C(Nc1ccccc1C(=O)OCc1cc(=O)n2c3c(sc2n1)CCCC3)c1ccccc1`, 107%. With `COc1ccc(OC)c2sc(N3CCN(C(=O)C4CC4)CC3)nc12` the figure was -5% (active); with `CCOc1ccc(NC(=O)Cn2c(=O)n(Cc3ccc(C(=O)NCc4ccc(C)cc4)cc3)c(=O)c3ccccc32)cc1`, 75%. With `CN(Cc1ccccc1)c1nc2c(S(=O)(=O)c3cccc(Cl)c3)nnn2c2ccsc12` the figure was 36% (active); with `COCCCNC(=O)c1ccc(Cn2c(=O)c3cccn3c3cccnc32)cc1`, 70%.

With `CCS(=O)(=O)c1oc(-c2ccc(F)cc2)nc1S(=O)(=O)c1ccccc1`, the survival was -5% (active). With `CC1CCN(S(=O)(=O)c2ccc3c(c2)N(CC(=O)NCCCN2CCCC(C)C2)C(=O)CS3)CC1` (stereo unspecified) the figure was 75%; with `CCOc1ccc(-n2nc(CO)c(C(=O)NCCCc3ccccc3)n2)cc1`, 89%; with `CNC(=O)C1CCC(Cn2c(=O)c3sccc3n(CC(=O)NCc3ccc(F)cc3)c2=O)CC1` (stereo unspecified), 73%.

As to `O=C1C(=O)N(C2CCN(C(=O)c3ccc(Cl)cc3)CC2)CCN1Cc1ccc(F)cc1`, the survival is 78%. With `COc1cccc2cc(C(=O)NCCc3c(C)[nH]c4ccc(F)cc34)c(=O)oc12` the figure was 53%; with `O=C(Nc1ccc(F)c(Cl)c1)C1CCCN(c2ncnc3onc(-c4ccc(F)cc4)c23)C1` (stereo unspecified), 78%.

Regarding `COc1ccc(Nc2oc(/C=C/c3cccc(OC)c3)nc2C#N)cc1`, the survival is 100%. With `COc1ccccc1-c1noc(-c2ccc(NC3CCCC3)c([N+](=O)[O-])c2)n1` the figure was 43% (active); with `CCOC(=O)c1cc2c(=O)n3ccccc3nc2n(Cc2ccco2)c1=NC(=O)c1ccccc1OC`, 28% (active); with `Cc1ccc(S(=O)(=O)N2C(=O)CCC2C(=O)N2CCCC2)cc1` (stereo unspecified), 97%. Turning to `COc1cc(C(=O)Nc2ccccc2-c2nc(-c3ccc(C)cc3)no2)cc(OC)c1OC`, the survival is 53%. With `COc1ccc(NC(=O)NC2COc3ccccc3C2)c(OC)c1` (stereo unspecified) the figure was 98%.

For `O=C(c1cc2c(=O)[nH]c3ccccc3c2s1)N1CCN(c2ccc(F)cc2)CC1`, the survival was 51%.
